Laboratory results reported in PubChem BioAssay AID1159580 (chemical genetic matrix, 2015).
Among all 5,500 compounds or so, about 2,000 (36%) were called active. Another 18% or so got no clear call; they are omitted. The list shows a part of the results. Unmarked numbers belong to inactive results. Cut-off read from the data, not from the text of the source: active = normalized growth mostly below about 0.91 (no sharp cut-off); inconclusive = no clear call, values can overlap the other calls; inactive = mostly above about 0.92.

Assay: chemical genetic growth profiling, strain panel (AID 1159580);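 note: tested at 20 µM; growth read once vehicle control cultures reached saturation at 30 °C; 1 = growth at the plate median or of vehicle wells; lower values mean less growth of the strain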
Conditions: S. cerevisiae deletion strains, growth OD
[1] = locus YAL040C, strain CLN3, active compounds read low
[2] = locus YCL061C, strain MRC1 (second series), active compounds read low
[3] = locus YDR363W, strain ESC2, active compounds read low
[4] = locus YER002W, strain NOP16, active compounds read low
[5] = locus YGR078C, strain PAC10, active compounds read low
[6] = locus YGR229C, strain SMI1, active compounds read low
[7] = locus YNL175C, strain NOP13, active compounds read low
[8] = locus YNL197C, strain WHI3, active compounds read low
[9] = locus YNL224C, strain SQS1, active compounds read low
[10] = locus YNL322C, strain KRE1, active compounds read low
[11] = locus YOR083W, strain WHI5 (second series), active compounds read low
[12] = locus YHR030C, strain SLT2, active compounds read low
[13] = locus YDR150W, strain NUM1, active compounds read low
[14] = locus YJR075W, strain HOC1, active compounds read low
[15] = locus YMR263W, strain SAP30, active compounds read low
[16] = locus YMR307W, strain GAS1, active compounds read low
[17] = locus YPL241C, strain CIN2, active compounds read low

CC(/C=C/c1cccc(Oc2ccc(F)cc2)c1)N(O)C(N)=O (stereo unspecified)
normalized growth [1]: 0.991 | normalized growth [2]: 0.994 | normalized growth [3]: 0.987 | normalized growth [4]: 1.01 | normalized growth [5]: 1.01 | normalized growth [6]: 1 | normalized growth [7]: 1 | normalized growth [8]: 0.971 | normalized growth [9]: 0.984 | normalized growth [10]: 1.01 | normalized growth [11]: 0.966

OCCOCCN1CCN(C2=Nc3ccccc3Sc3ccccc32)CC1
normalized growth (locus YAL021C, strain ccr4, active compounds read low): 1.01 | normalized growth (locus YAL026C, strain drs2, active compounds read low): 1 | normalized growth (locus YAL030W, strain snc1, active compounds read low): 0.992 | normalized growth (locus YBL061C, strain skt5, active compounds read low): 1.02 | normalized growth (locus YBR009C, strain hhf1, active compounds read low): 1.02 | normalized growth (locus YBR023C, strain chs3, active compounds read low): 1.01 | normalized growth (locus YBR171W, strain sec66, active compounds read low): 1 | normalized growth (locus YBR231C, strain swc5, active compounds read low): 1.01 | normalized growth (locus YBR279W, strain paf1, active compounds read low): 1.01 | normalized growth (locus YCL011C, strain gbp2, active compounds read low): 0.993 | normalized growth (locus YCL016C, strain dcc1, active compounds read low): 0.997 | normalized growth (locus YCL069W, strain vba3, active compounds read low): 1.01 | normalized growth (locus YCR088W, strain abp1, active compounds read low): 1 | normalized growth (locus YDL005C, strain med2, active compounds read low): 1 | normalized growth (locus YDL040C, strain nat1, active compounds read low): 1 | normalized growth (locus YDR001C, strain nth1, active compounds read low): 1.01 | normalized growth (locus YDR069C, strain doa4, active compounds read low): 0.998 | normalized growth (locus YDR137W, strain rgp1, active compounds read low): 1 | normalized growth (locus YDR159W, strain sac3, active compounds read low): 1 | normalized growth (locus YDR195W, strain ref2): 0.977 | normalized growth (locus YDR297W, strain sur2, active compounds read low): 0.993 | normalized growth (locus YDR334W, strain swr1, active compounds read low): 1.01 | normalized growth (locus YDR335W, strain msn5, active compounds read low): 1.01 | normalized growth (locus YDR392W, strain spt3, active compounds read low): 1.02 | normalized growth (locus YEL003W, strain gim4, active compounds read low): 1 | normalized growth (locus YEL037C, strain rad23, active compounds read low): 1.01 | normalized growth (locus YEL061C, strain CIN8 (second series), active compounds read low): 1 | normalized growth (locus YER015W, strain faa2, active compounds read low): 1.01 | normalized growth (locus YER016W, strain bim1, active compounds read low): 1.01 | normalized growth (locus YER111C, strain swi4, active compounds read low): 1.01 | normalized growth (locus YER155C, strain BEM2 (second series), active compounds read low): 0.993 | normalized growth (locus YFR010W, strain ubp6, active compounds read low): 1.01 | normalized growth (locus YGL167C, strain pmr1, active compounds read low): 1 | normalized growth (locus YGL173C, strain kem1, active compounds read low): 1 | normalized growth (locus YGL227W, strain vid30, active compounds read low): 0.989 | normalized growth (locus YGL240W, strain doc1, active compounds read low): 0.992 | normalized growth (locus YGL253W, strain hxk2, active compounds read low): 1.02 | normalized growth (locus YHR013C, strain ard1, active compounds read low): 0.982 | normalized growth (locus YHR027C, strain rpn1, active compounds read low): 1 | normalized growth [12]: 0.991 | normalized growth (locus YHR079C, strain IRE1, active compounds read low): 0.994 | normalized growth (locus YHR142W, strain chs7, active compounds read low): 1.02 | normalized growth (locus YJL092W, strain hpr5, active compounds read low): 1.02 | normalized growth (locus YJL095W, strain BCK1 (second series), active compounds read low): 1 | normalized growth (locus YJL095W, strain BCK1, active compounds read low): 0.999 | normalized growth (locus YJL115W, strain asf1, active compounds read low): 1 | normalized growth (locus YJL129C, strain trk1, active compounds read low): 1.02 | normalized growth (locus YJL154C, strain vps35, active compounds read low): 1.03 | normalized growth (locus YJL164C, strain tpk1, active compounds read low): 1.01 | normalized growth (locus YJL166W, strain qcr8, active compounds read low): 1.01 | normalized growth (locus YJL187C, strain SWE1, active compounds read low): 1.01 | normalized growth (locus YJR066W, strain TOR1, active compounds read low): 0.978 | normalized growth (locus YKL160W, strain elf1, active compounds read low): 1 | normalized growth (locus YKR026C, strain gcn3, active compounds read low): 1.02 | normalized growth (locus YKR091W, strain srl3, active compounds read low): 1.01 | normalized growth (locus YLL001W, strain dnm1, active compounds read low): 0.996 | normalized growth (locus YLL026W, active compounds read low): 1 | normalized growth (locus YLL041C, strain sdh2, active compounds read low): 1.02 | normalized growth (locus YLR027C, strain aat2, active compounds read low): 1.01 | normalized growth (locus YLR113W, strain HOG1, active compounds read low): 1 | normalized growth (locus YLR221C, strain rsa3, active compounds read low): 1 | normalized growth (locus YLR258W, strain gsy2, active compounds read low): 1.01 | normalized growth (locus YLR262C, strain YPT6 (second series), active compounds read low): 1.03 | normalized growth (locus YLR320W, strain mms22, active compounds read low): 0.981 | normalized growth (locus YLR342W, strain FKS1, active compounds read low): 1 | normalized growth (locus YLR357W, strain rsc2, active compounds read low): 1.01 | normalized growth (locus YLR370C, strain arc18, active compounds read low): 1.01 | normalized growth (locus YLR384C, strain iki3, active compounds read low): 1.01 | normalized growth (locus YML120C, strain ndi1, active compounds read low): 1.01 | normalized growth (locus YMR058W, strain fet3, active compounds read low): 1.01 | normalized growth (locus YMR125W, strain sto1, active compounds read low): 1.01 | normalized growth (locus YMR129W, active compounds read low): 1.01 | normalized growth (locus YMR205C, strain PFK2, active compounds read low): 0.994 | normalized growth (locus YMR231W, strain pep5, active compounds read low): 1 | normalized growth (locus YNL071W, strain lat1, active compounds read low): 1 | normalized growth (locus YNL183C, strain NPR1, active compounds read low): 0.975 | normalized growth (locus YNL209W, strain ssb2, active compounds read low): 1.01 | normalized growth (locus YNL248C, strain rpa49, active compounds read low): 0.977 | normalized growth (locus YNL322C, strain KRE1 (second series), active compounds read low): 1 | normalized growth (locus YNR049C, strain mso1, active compounds read low): 1.01 | normalized growth (locus YOR001W, strain rrp6, active compounds read low): 0.995 | normalized growth (locus YOR070C, strain gyp1, active compounds read low): 0.995 | normalized growth (locus YOR080W, strain dia2, active compounds read low): 1 | normalized growth (locus YOR083W, strain WHI5, active compounds read low): 0.991 | normalized growth (locus YOR106W, strain vam3, active compounds read low): 0.997 | normalized growth (locus YOR231W, strain MKK1, active compounds read low): 0.981 | normalized growth (locus YOR265W, strain rbl2, active compounds read low): 1 | normalized growth (locus YOR270C, strain vph1, active compounds read low): 1 | normalized growth (locus YOR290C, strain snf2, active compounds read low): 1 | normalized growth (locus YPL051W, strain arl3, active compounds read low): 1.02 | normalized growth (locus YPL078C, strain atp4, active compounds read low): 1.01 | normalized growth (locus YPL106C, strain sse1, active compounds read low): 1.03 | normalized growth (locus YPL240C, strain hsp82, active compounds read low): 1 | normalized growth (locus YPL256C, strain CLN2, active compounds read low): 0.989

N=C1Sc2ccccc2C2=NCCCN12
normalized growth [1]: 1.02 | normalized growth [2]: 1.01 | normalized growth [13]: 1.04 | normalized growth [3]: 1.01 | normalized growth [4]: 1.04 | normalized growth [5]: 1.02 | normalized growth [14]: 0.945 | normalized growth [15]: 1.01 | normalized growth [16]: 0.872 (active) | normalized growth [7]: 1.04 | normalized growth [8]: 1.02 | normalized growth [9]: 1.02 | normalized growth [10]: 1.01 | normalized growth [11]: 0.988 | normalized growth [17]: 1.02

Clc1ccc(C2=CSC3=NCCCN23)cc1
normalized growth (locus YAL013W, strain DEP1, active compounds read low): 0.997 | normalized growth (locus YBR229C, strain ROT2, active compounds read low): 1.02 | normalized growth (locus YDL101C, strain DUN1, active compounds read low): 0.993 | normalized growth [13]: 0.959 | normalized growth (locus YEL061C, strain CIN8, active compounds read low): 1 | normalized growth [5]: 0.992 | normalized growth [6]: 1.01 | normalized growth [12]: 0.986 | normalized growth (locus YHR087W, strain rtc3, active compounds read low): 0.994 | normalized growth (locus YJR043C, strain POL32, active compounds read low): 0.999 | normalized growth [14]: 0.989 | normalized growth (locus YLR039C, strain RIC1, active compounds read low): 0.989 | normalized growth (locus YLR058C, strain SHM2 (second series), active compounds read low): 1.01 | normalized growth (locus YLR085C, strain ARP6, active compounds read low): 1.03 | normalized growth (locus YLR262C, strain YPT6, active compounds read low): 0.998 | normalized growth (locus YML094W, strain GIM5, active compounds read low): 0.993 | normalized growth (locus YMR219W, strain ESC1, active compounds read low): 1.01 | normalized growth [15]: 0.986 | normalized growth [16]: 0.982 | normalized growth (locus YNL153C, strain GIM3, active compounds read low): 0.995 | normalized growth (locus YNL298W, strain CLA4 (second series), active compounds read low): 1.04 | normalized growth [10]: 0.999 | normalized growth (locus YNR030W, strain Alg12, active compounds read low): 1.01 | normalized growth (locus YPL055C, strain LGE1, active compounds read low): 1.03 | normalized growth [17]: 1 | normalized growth (locus YPR135W, strain CTF4, active compounds read low): 1.02
